Records with an inconclusive call do not appear. Unmarked numbers belong to inactive results. Calls follow the shape of the full dose curve.
These compounds were tested against Peroxisome proliferator-activated receptor delta (Homo sapiens) (UniProt Q03181) (assay: qHTS assay to identify small molecule agonists of the peroxisome proliferator-activated receptor delta (PPARd) signaling pathway (AID 743212)). Conditions: HEK293H PPARd-UAS-bla, beta-lactamase FRET ratio, 17 h; series mostly up to 62.6 µM; activation: at the top concentration.
Summary of the method: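 HEK293H UAS-bla reporter cells, human PPARd system; compounds delivered in DMSO after 5 h plating, then at 37 C. Beta-lactamase FRET read, 2 h RT substrate step.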
% is scaled to controls: 0 for no effect and ±100 for the full control effect.

Peroxisome proliferator-activated receptor delta (Homo sapiens), sequence (Q03181 whole entry, looked up): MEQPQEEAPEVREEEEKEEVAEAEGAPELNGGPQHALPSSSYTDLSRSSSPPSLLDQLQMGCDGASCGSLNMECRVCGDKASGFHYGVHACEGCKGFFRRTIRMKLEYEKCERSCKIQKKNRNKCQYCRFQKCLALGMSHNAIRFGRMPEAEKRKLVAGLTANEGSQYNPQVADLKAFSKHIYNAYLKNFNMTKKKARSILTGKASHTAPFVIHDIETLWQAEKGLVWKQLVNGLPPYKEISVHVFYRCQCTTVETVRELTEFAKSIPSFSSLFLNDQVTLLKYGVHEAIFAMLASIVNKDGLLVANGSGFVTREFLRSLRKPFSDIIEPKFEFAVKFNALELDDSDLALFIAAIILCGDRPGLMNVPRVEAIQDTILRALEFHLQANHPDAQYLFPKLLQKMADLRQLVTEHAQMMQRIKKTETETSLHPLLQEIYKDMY

In order of falling “activation” value:
1. CCCCCOC(=O)CCC  10.2%
2. COCCc1ccc(OCC2CO2)cc1 (stereo not given)  8.92%
3. COc1ccc2nc(SCc3ncc(C)c(OC)c3C)[nH]c2c1  7.6%
4. CCC(C)NC(N)=O (stereo not given)  7.07%
5. CCOCCOCCOCC  5.59%
6. CCCCOC(=O)c1ccccc1  5.51%
7. O=C(O)c1cc(Br)c(O)c(Br)c1  4.55%
8. Cc1cccc2nccnc12  4.05%
9. O=C(NCCN1CCOCC1)c1ccc(Cl)cc1  3.81%
10. COc1ccc(-c2cc(=O)c3c(O)cc(O[C@@H]4O[C@H](CO[C@@H]5O[C@@H](C)[C@H](O)[C@@H](O)[C@H]5O)[C@@H](O)[C@H](O)[C@H]4O)cc3o2)cc1O  3.8%
11. CC(C)=O  2.95%
12. CN(CCOc1ccc(NS(C)(=O)=O)cc1)CCc1ccc(NS(C)(=O)=O)cc1  1.91%
13. C=C(C)C(=O)OCCN(CC)CC  0.84%
14. O=C1c2ccccc2C(=O)N1CCl  0.638%
15. Cc1ccc2ccc(Cl)cc2n1  0.388%
16. N[C@@H](CCC(=O)Nc1ccc([N+](=O)[O-])cc1)C(=O)O  0.327%
17. CCNC(=O)C1CC(C)CCC1C(C)C (stereo not given)  0.163%
18. Cc1ccccc1OCC(O)CO (stereo not given)  -0.0972%
19. COc1nccnc1NS(=O)(=O)c1ccc(N)cc1  -0.292%
20. NNc1nnc(NN)c2ccccc12  -0.315%
21. O=C(OCC1(COC(=O)c2cccnc2)CCCC(COC(=O)c2cccnc2)(COC(=O)c2cccnc2)C1O)c1cccnc1  -0.611%
22. CC(C)OC(=O)CCCCC(=O)OC(C)C  -0.682%
23. COC(=O)c1ccccc1C(=O)c1ccc(OCCN2CCCCC2)cc1  -3.26%
24. NC(CO)C(=O)NNCc1ccc(O)c(O)c1O (stereo not given)  -3.58%
25. CC(=O)CCCCn1c(=O)c2c(ncn2C)n(C)c1=O  -4.05%
26. COC(=O)[C@@H]1[C@H]2C[C@H]3c4[nH]c5ccccc5c4CCN3C[C@@H]2CC[C@@H]1O  -4.31%
27. O=C(CCN1CCN(CCO)CC1)N1c2ccccc2Sc2ccc(C(F)(F)F)cc21  -4.66%
28. C[C@H](CCC(=O)O)[C@H]1CC[C@H]2[C@@H]3C(=O)C[C@@H]4CC(=O)CC[C@]4(C)[C@H]3CC(=O)[C@]12C  -5.7%

In order of rising “activation” value:
1. OC[C@H](Cc1cccc(O)c1)[C@H](CO)Cc1cccc(O)c1  -1.14% [at 81.1 µM]
2. CC(=O)Nc1cccc(C)c1  -1.01% [at 81.1 µM]

From PubChem BioAssay (Tox21)
